A selection: hits, their analogues and other compounds. The true share with any hit is near 1.6%.
OPRM1-OPRD1 inv: inverse agonists of MOR-DOR heterodimerization, primary screen, cell-based, luminescence; Mu-type opioid receptor (Homo sapiens) + Delta-type opioid receptor (Homo sapiens), …; cell-based MOR-DOR heterodimer luminescence, inverse agonism; inhibition, % at 9.3 µM; actives 0.21% (n = 340,000); in the data active means inhibition above about 22%, passing the limit was not always enough
HTR2A ag: mouse Htr2a agonists via beta-arrestin recruitment, primary screen, cell-based, luminescence. 5-hydroxytryptamine receptor 2A (Mus musculus), P35363. CHO-K1 mHTR2A beta-arrestin complementation; percent of 30 µM serotonin response. activation, % at 7.6 µM. actives 0.66% (n = 360,000). AID 624169, 2012;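 active means activation above a run cutoff, the mean activation of all tested compounds plus 3 SD, cut at about 14% in these data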
Target sequence (P35363 whole entry, looked up): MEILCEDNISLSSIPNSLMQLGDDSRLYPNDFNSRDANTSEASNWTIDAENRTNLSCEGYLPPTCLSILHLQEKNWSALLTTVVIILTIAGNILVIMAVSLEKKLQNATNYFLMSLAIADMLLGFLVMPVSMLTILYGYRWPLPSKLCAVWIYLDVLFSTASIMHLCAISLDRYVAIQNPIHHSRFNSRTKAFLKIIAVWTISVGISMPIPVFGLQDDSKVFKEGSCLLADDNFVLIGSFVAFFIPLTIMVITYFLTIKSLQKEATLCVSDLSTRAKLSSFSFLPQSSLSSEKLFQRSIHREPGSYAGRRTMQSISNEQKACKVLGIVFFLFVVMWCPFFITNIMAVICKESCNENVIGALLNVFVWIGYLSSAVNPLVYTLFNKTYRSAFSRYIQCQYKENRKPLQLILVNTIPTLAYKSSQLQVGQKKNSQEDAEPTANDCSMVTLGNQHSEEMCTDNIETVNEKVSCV
HTR5A ag: HTR5A agonists in luminescence cell assay, primary screen, counter-screen for OPRM1-OPRD1 heterodimer agonist project, full-deck HTS | 5-hydroxytryptamine receptor 5A (Homo sapiens), P47898 | cell-based | activation, % at 9.3 µM | actives 0.61% (n = 340,000); in the data active means activation mostly above about 9.5%, no sharp cut-off; inactive means mostly below about 7.6%
HTR5A inv ctr: HTR5A inverse agonists in luminescence cell assay, primary screen, counter-screen for OPRM1-OPRD1 heterodimer inverse agonist project, full-deck HTS; 5-hydroxytryptamine receptor 5A (Homo sapiens), P47898; HTR5A cell line, inverse agonism; inhibition, % at 9.3 µM; actives 0.083% (n = 340,000); AID 504634, 2011; in the data active means inhibition mostly above about 23%, no sharp cut-off; inactive means mostly below about 18%
MOR-DOR ag: agonists of OPRM1-OPRD1 heterodimerization, primary screen, cell-based, luminescence; Mu-type opioid receptor (Homo sapiens) + Delta-type opioid receptor (Homo sapiens), …; cells; activation, % at 9.3 µM; actives 0.3% (n = 340,000); AID 504326, 2011; in the data active means activation above about 18%
MOR ag counter: OPRM1 agonists via beta-arrestin recruitment, confirmation, counter-screen for mouse HTR2A agonist project, cell-based, luminescence, single concentration; shares compounds with HTR2A ag; U2OS OPRM1 beta-arrestin PathHunter; DMSO 0%, DAMGO 9.3 µM 100%; activation, % at 9.3 µM; actives 5.3% (n = 2,300); AID 624380, 2012;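 active means mean activation above the mean of DMSO-only wells plus 3 SD, cut at about 0.5% in these data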
HTR2A ag conf: mouse HTR2A agonists, beta-arrestin recruitment, confirmation, cell-based, luminescence, CHO-K1 PathHunter, triplicate | activation, % at 7.6 µM | shares compounds with HTR2A ag | AID 624381, 2012 | DMSO 0%, 30 µM serotonin 100% | actives 19% (n = 2,300);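 active means mean activation across triplicates above the hit threshold derived in the original primary screen, cut at about 15% in these data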
Large screens that a line does not name were inactive (follow-up assays come after a bar, where shown).

COC(=O)NCCc1cc(OC)c(OC)cc1S(=O)(=O)N1CC(=O)Nc2ccccc21	HTR2A ag 15 | MOR ag counter inactive | HTR2A ag conf inactive
CCc1ccc(C(=O)C(C)OC(=O)Cn2cnc3c2c(=O)n(C)c(=O)n3C)cc1 (stereo not drawn)	HTR2A ag 17 | MOR ag counter inactive | HTR2A ag conf inactive
COc1ccc(NC(=O)CSc2nc3ccccc3c(=O)n2CCCN2CCCCC2)c(OC)c1	HTR2A ag 42 | MOR ag counter inactive | HTR2A ag conf 18
CC1=CC(=NOC(=O)/C=C/c2ccccc2)C=C(C)C1=O	none
Oc1c(C(c2cccs2)N2CCOCC2)sc2ncnn12 (stereo not drawn)	none
O=C(O)/C=C/C(=O)NCCc1cccc(Cl)c1	HTR2A ag 26.1 | MOR ag counter inactive | HTR2A ag conf inactive
Cc1ccc2c(c1)N(Cc1ccccc1)C(=O)C(C)S2 (stereo not drawn)	none (no result: OPRM1-OPRD1 inv, HTR5A ag, HTR5A inv ctr, MOR-DOR ag)
Cc1ccc(C)c(N2N=C(C(=O)Nc3ccccc3N3CCCC3)CCC2=O)c1	none
O=C(N/N=C/c1ccccc1Cl)C1CC1	HTR2A ag 15.1 | MOR ag counter inactive | HTR2A ag conf inactive
Cn1nc(-c2ccc(Cl)cc2)c2cc(C(=O)N3CCCC3)sc21	HTR2A ag 22.3 | MOR ag counter inactive | HTR2A ag conf inactive
CCOc1cc(N2CCOCC2)c(OCC)cc1NC(=O)CN1C(=O)NC(CC)(c2ccc(F)cc2)C1=O (stereo not drawn)	HTR2A ag 15.2 | MOR ag counter inactive | HTR2A ag conf inactive
CCOC(=O)c1sc2nc(C)nc(N3CCN(c4ncccn4)CC3)c2c1C	none
OCCNc1nc2nonc2nc1NCCO	none
O=C(Nc1ccc(C(=O)O)cc1)/C(=C\c1ccccc1)NC(=O)c1ccccc1	HTR2A ag 18 | MOR ag counter inactive | HTR2A ag conf inactive
O=[N+]([O-])c1ccc2ncnc(N3CCN(Cc4ccc5c(c4)OCO5)CC3)c2c1	HTR2A ag 31.4 | MOR ag counter inactive | HTR2A ag conf 72.8
CCNc1nc(NCC)nc(N(C#N)C(C)C)n1	HTR2A ag 20.1 | MOR ag counter inactive | HTR2A ag conf inactive
Cc1csc2c(N3CCN(C(=O)c4ccc(C(C)(C)C)cc4)CC3)ncnc12	none
CC(C)(C)NC(=O)C1c2ccccc2OCC(=O)N1Cc1ccccn1 (stereo not drawn)	none (no result: OPRM1-OPRD1 inv, HTR5A ag, HTR5A inv ctr, MOR-DOR ag)
Cc1cn([C@H]2C[C@H](O)[C@@H](/C=C/C(=O)N3CCN(Cc4ccc(F)cc4)CC3)O2)c(=O)[nH]c1=O	none (no result: OPRM1-OPRD1 inv, HTR5A ag, HTR5A inv ctr, MOR-DOR ag)
CCOC(=O)C1CCN(Cc2cccc(Oc3ccc(Cl)cc3)c2)CC1	HTR2A ag 20.2 | MOR ag counter inactive | HTR2A ag conf 69.8
CC(C)c1cc(=O)[nH]c(N2CCN(Cc3ccc4c(c3)OCO4)CC2)n1	HTR2A ag 20.2 | MOR ag counter inactive | HTR2A ag conf 19.4
COC(=O)C(CCSC)NC(=O)Cn1ncc2c(=O)oc3ccccc3c21 (stereo not drawn)	HTR2A ag 23 | MOR ag counter inactive | HTR2A ag conf inactive
Cc1cc(C)c(O)c(-c2n[nH]c3c2C(c2cccc(O)c2)N(Cc2ccco2)C3=O)c1 (stereo not drawn)	HTR2A ag 99.5 | MOR ag counter inactive | HTR2A ag conf 56.9
COc1ccc(CCN2C(=O)c3[nH]nc(-c4ccccc4O)c3C2c2cccc(O)c2)cc1OC (stereo not drawn)	none
Cc1ccc(NC(=O)CCC(=O)OCC(=O)c2ccc(Oc3ccc([N+](=O)[O-])cc3)cc2)cc1	none
Cc1ccc(NC(=O)C2C3C=CC4(O3)C2C(=O)N(CCCN2CCCC2)C4C(=O)NC2CCCCC2)cc1Cl (stereo not drawn)	none
C[C@H]1CN([C@@H](C)CO)C(=O)c2cc(C#Cc3ccccn3)cnc2O[C@@H]1CN(C)Cc1ccccc1	none (no result: OPRM1-OPRD1 inv, HTR5A ag, HTR5A inv ctr, MOR-DOR ag)
Cc1ccc(C(=O)Nc2cccc(C(F)(F)F)c2)cc1NC(=O)c1c[nH]c2cc(C(F)(F)F)ccc2c1=O	none
Nn1c(SCC(=O)NC2CCCCCC2)nnc1-c1ccco1	none (no result: OPRM1-OPRD1 inv, HTR5A ag, HTR5A inv ctr, MOR-DOR ag)
CC(C)c1ccc(OCCCCCN2CCOCC2)cc1	none
CC(C)c1ccc(NC(=O)C2(C)Cc3c(-c4ccc5c(c4)OCO5)ccnc3O2)cc1 (stereo not drawn)	none (no result: OPRM1-OPRD1 inv, HTR5A ag, HTR5A inv ctr, MOR-DOR ag)
CC(=O)C12OC1CC1C3CCC4=CC(=O)CCC4(C)C3CCC12C (stereo not drawn)	HTR2A ag 15.8 | MOR ag counter inactive | HTR2A ag conf inactive
Clc1ccc(CN2CCN(c3ccccc3)CC2)cn1	HTR2A ag 22 | MOR ag counter inactive | HTR2A ag conf 81
O=C1NC(=O)C(Cc2cccc(Oc3ccccc3)c2)S1 (stereo not drawn)	HTR2A ag 15.0 | MOR ag counter inactive | HTR2A ag conf inactive
CSC1=C(C#N)C(c2ccccc2Cl)C2=C(N1)c1ccccc1C2=O (stereo not drawn)	none
CC1(C(=O)Nc2ccc(Cl)cc2)Cc2c(-c3ccc4c(c3)OCO4)ccnc2O1 (stereo not drawn)	none (no result: OPRM1-OPRD1 inv, HTR5A ag, HTR5A inv ctr, MOR-DOR ag)
O=C(Cc1cccc(C(F)(F)F)c1)NCc1cccc(Cl)c1	HTR2A ag 25.4 | MOR ag counter inactive | HTR2A ag conf inactive
COCc1ccc(CN2CCC(n3nccc3NC(=O)C(OC)c3ccccc3)CC2)o1 (stereo not drawn)	HTR2A ag 15 | MOR ag counter inactive | HTR2A ag conf inactive
Cc1ccc(C(=O)C(C)OC(=O)Cn2cnc3c2c(=O)n(C)c(=O)n3C)cc1 (stereo not drawn)	none
N#Cc1cc(Sc2ccccn2)c([N+](=O)[O-])cc1C#N	HTR2A ag 17.3 | MOR ag counter inactive | HTR2A ag conf inactive
CC(=O)c1ccc(N2CCN(C(=O)C3CCN(S(=O)(=O)c4ccc5c(c4)CC(C)N5C(C)=O)CC3)CC2)cc1 (stereo not drawn)	HTR2A ag 16 | MOR ag counter inactive | HTR2A ag conf inactive
COc1ccccc1N1CCN(C(=O)COc2ccc(S(=O)(=O)NC(C)C)cc2)CC1	HTR2A ag 14.7 | MOR ag counter inactive | HTR2A ag conf inactive
O=C(Cc1cccc(NC(=O)C2CCCN(C(=O)C3CCC3)C2)c1)Nc1ccc(C(=O)N2CCOCC2)cc1 (stereo not drawn)	HTR2A ag 29 | MOR ag counter inactive | HTR2A ag conf inactive
Cc1ccc(C)c(N2CCN(C(=O)CCCOc3cc(=O)n(C)c4ccccc34)CC2)c1	none
CC(C)(C)n1nnnc1C(c1ccccc1)N1CCN(c2ccc(C(F)(F)F)cn2)CC1 (stereo not drawn)	none (no result: OPRM1-OPRD1 inv, HTR5A ag, HTR5A inv ctr, MOR-DOR ag)
COc1ccccc1CNCC(=O)Nc1ccccc1-n1cccc1	HTR2A ag 16.0 | MOR ag counter inactive | HTR2A ag conf inactive
